Source: PubChem BioAssay
A number with no mark means an inactive call. For some of these results: Results with a measured potency or affinity are listed apart. Calls of active or inactive are those of the source. Unless noted, no rule for the calls is given here.

Legend:
[1] = antimalarial activity against Dd2 strain (AID 2302;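 active = growth inhibition above 50% at the single 2 µM test dose, taken to imply half-maximal potency below 2 µM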;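 also: 0% = DMSO untreated growth and 100% = chloroquine plus artemisinin killed control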); settings: P. falciparum Dd2 in RBCs, LDH growth readout, 72 h; at 2 µM; hits give high values
[2] = human hepatoma cell viability loss – ATP luminescence, cytotoxicity control for P. falciparum antimalarial project, primary screen (AID 2303;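 active = inhibition above 50%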;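 also: 0% = DMSO wells and 100% = digitonin-killed cells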); settings: HepG2 viability, 24-48 h, at 10 µM, hits give high values
[3] = biological target: L-lactate dehydrogenase (Plasmodium falciparum (isolate CDC / Honduras)) (UniProt Q27743); assay: PfLDH activity inhibition – cell lysate, 3D7 strain, counter-screen for P. falciparum growth inhibition project (AID 2304);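 also: 0% = vehicle and 100% = reference inhibitor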; settings: P. falciparum 3D7 crude extract, LDH APAD/NBT absorbance; at 2 µM; hits give high values
[4] = inhibition of 3D7 malaria parasite growth – strain 3D7 (AID 2306);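 also: 0% = DMSO wells and 100% = chloroquine plus artemisinin control wells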; settings: P. falciparum 3D7 erythrocytic growth, LDH absorbance, 72 h; at 2 µM; hits give high values
[5] = biological target: Calcium-dependent protein kinase 1 (Plasmodium falciparum (isolate 3D7)) (UniProt P62344); assay: PfCDPK1 kinase inhibitors, biochemical, TCAMS library (AID 1159585; cut-off not given, nearly all actives have IC50 up to about 0.98 µM;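 also: inhibitors leave more ATP so luminescence rises with inhibition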); settings: recombinant PfCDPK1, Kinase-Glo ATP depletion luminescence
[6] = biological target: Plasmodium falciparum protein kinase 6 (PK6, PF3D7_1337100) (UniProt Q8IDW1); assay: PfPK6 kinase inhibitors, biochemical, TCAMS library (AID 1159586); settings: recombinant PfPK6, Kinase-Glo ATP depletion luminescence
[7] = biological target: Protein kinase 7 (PK7), Plasmodium falciparum 3D7 (PF3D7_0213400) (UniProt Q7YTF7); assay: inhibition of Plasmodium PK7 catalytic activity – biochemical, TCAMS antimalarial set, Kinase-Glo luminescence (AID 1159587); settings: recombinant PfPK7, Kinase-Glo ATP depletion luminescence
[8] = biological target: Calcium-dependent protein kinase 4 (Plasmodium falciparum (isolate 3D7)) (UniProt Q8IBS5); assay: PfCDPK4 kinase inhibitors, biochemical, TCAMS library (AID 1159588; cut-off not given, nearly all actives have IC50 up to about 0.91 µM); settings: recombinant PfCDPK4, Kinase-Glo ATP depletion luminescence
Calcium-dependent protein kinase 4 (Plasmodium falciparum (isolate 3D7)), sequence (Q8IBS5 whole entry, looked up): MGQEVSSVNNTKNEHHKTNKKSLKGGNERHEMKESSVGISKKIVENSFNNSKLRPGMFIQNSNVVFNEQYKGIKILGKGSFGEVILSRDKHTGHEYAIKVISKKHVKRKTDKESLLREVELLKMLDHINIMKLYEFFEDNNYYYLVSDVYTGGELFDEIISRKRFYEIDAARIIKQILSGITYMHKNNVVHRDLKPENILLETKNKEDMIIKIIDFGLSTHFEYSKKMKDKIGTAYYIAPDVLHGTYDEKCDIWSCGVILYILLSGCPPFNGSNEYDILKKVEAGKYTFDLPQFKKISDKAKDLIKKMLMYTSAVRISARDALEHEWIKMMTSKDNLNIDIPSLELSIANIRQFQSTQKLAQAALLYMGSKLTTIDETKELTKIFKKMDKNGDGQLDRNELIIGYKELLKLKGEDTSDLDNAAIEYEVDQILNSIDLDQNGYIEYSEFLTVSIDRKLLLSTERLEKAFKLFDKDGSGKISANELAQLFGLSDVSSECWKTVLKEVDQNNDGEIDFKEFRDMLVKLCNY

Calcium-dependent protein kinase 1 (Plasmodium falciparum (isolate 3D7)), sequence (P62344 whole entry, looked up): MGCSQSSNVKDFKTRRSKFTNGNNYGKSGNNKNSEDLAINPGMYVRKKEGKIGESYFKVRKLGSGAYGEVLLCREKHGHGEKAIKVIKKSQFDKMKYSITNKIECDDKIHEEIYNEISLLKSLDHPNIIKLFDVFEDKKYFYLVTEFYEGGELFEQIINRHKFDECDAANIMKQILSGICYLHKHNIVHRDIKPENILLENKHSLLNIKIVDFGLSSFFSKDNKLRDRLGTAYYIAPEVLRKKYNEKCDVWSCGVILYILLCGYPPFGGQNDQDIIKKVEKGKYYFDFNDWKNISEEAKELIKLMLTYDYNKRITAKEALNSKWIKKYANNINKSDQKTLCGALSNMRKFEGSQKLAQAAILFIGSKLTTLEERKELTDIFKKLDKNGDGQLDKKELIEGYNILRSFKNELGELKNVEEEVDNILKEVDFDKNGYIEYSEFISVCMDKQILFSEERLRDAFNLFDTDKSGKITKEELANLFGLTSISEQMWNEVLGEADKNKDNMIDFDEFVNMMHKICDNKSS
L-lactate dehydrogenase (Plasmodium falciparum (isolate CDC / Honduras)), sequence (Q27743 whole entry, looked up): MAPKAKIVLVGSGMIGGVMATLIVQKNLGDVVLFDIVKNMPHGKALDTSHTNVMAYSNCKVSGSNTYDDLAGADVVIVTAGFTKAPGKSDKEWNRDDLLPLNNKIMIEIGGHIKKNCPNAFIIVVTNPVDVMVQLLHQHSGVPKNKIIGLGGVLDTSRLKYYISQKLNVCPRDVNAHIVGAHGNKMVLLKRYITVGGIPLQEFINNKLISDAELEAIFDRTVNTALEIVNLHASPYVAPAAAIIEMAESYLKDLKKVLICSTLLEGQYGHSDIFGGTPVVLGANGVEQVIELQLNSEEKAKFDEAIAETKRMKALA
Plasmodium falciparum protein kinase 6 (PK6, PF3D7_1337100), sequence (Q8IDW1 1-305): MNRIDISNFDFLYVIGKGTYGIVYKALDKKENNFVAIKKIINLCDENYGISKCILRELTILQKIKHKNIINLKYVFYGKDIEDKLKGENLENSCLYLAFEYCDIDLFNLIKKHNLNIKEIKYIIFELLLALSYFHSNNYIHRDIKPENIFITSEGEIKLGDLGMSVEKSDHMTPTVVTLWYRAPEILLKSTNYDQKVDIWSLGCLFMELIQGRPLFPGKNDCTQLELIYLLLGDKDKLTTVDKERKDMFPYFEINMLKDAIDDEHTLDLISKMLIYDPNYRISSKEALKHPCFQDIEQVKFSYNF
Protein kinase 7 (PK7), Plasmodium falciparum 3D7 (PF3D7_0213400), sequence (Q7YTF7 1-343): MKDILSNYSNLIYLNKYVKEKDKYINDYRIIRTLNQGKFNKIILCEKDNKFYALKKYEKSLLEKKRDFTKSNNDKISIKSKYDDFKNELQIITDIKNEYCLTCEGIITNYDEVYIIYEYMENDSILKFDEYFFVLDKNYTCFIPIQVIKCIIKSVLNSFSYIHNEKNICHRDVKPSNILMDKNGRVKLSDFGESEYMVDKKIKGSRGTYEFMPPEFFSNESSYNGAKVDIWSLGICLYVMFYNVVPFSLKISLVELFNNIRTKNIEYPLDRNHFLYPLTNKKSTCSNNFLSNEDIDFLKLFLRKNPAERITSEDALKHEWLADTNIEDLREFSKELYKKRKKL

Row | SMILES | growth inhibition [1] | inhibition [2] | inhibition [3] | growth inhibition [4] | outcome [5] | outcome [6] | outcome [7] | outcome [8]
1 | Nc1nccc2ccc(-c3ccc4nccn4c3)cc12 | 100% (active) | 15% | -2% | 101% (active) | inactive | inactive | inactive | inactive
2 | Cc1c(Cl)cccc1NC(=S)NN=Cc1ccccn1 | 85% (active) | 58% (active) | 5% | 99% (active) | inactive | inactive | inactive | inactive
3 | C=CCn1c(Sc2ccc(C#N)c([N+](=O)[O-])c2)nnc1-c1ccc(Cl)cc1 | 85% (active) | 13% | 3% | 97% (active) | inactive | inactive | inactive | inactive
4 | Cn1cc(C2CCN(CCCCNC(=O)c3sc(-c4ccc(C(F)(F)F)cc4)nc3CO)CC2)c2ccccc21 | 15% | 46% | -3% | 95% (active) | inactive | inactive | inactive | inactive
5 | CCNC(C)(C)CN(Cc1ccc(-c2ccc(C(F)(F)F)cc2)cc1)C(=O)Cn1c(SCc2ccc(F)cc2)nc(=O)c2c1CCC2 | 94% (active) | 99% (active) | 2% | 95% (active) | inactive | inactive | inactive | inactive
6 | COc1cc2c(cc1OCCN1CCC(N3CCCC3)CC1)N(C(=O)/C=C/c1ccccc1Cl)CC2 | 68% (active) | 38% | -7% | 100% (active) | inactive | inactive | inactive | inactive
7 | Cc1ccc(Cn2cnc(N3CC(C)NC(C)C3)cc2=O)cc1NC(=O)Nc1ccc(-c2ccccc2)cc1 (centres undefined) | 15% | 18% | 4% | 96% (active) | inactive | inactive | inactive | inactive
8 | Cc1cccc2[nH]c(-c3ccc(-c4ccc(NC(=O)Nc5ccc(F)c(F)c5F)cc4)s3)nc12 | 99% (active) | 58% (active) | 2% | 100% (active) | inactive | inactive | inactive | inactive
9 | Cc1ccc2nc3ccccc3c(NCCN3CCN(C)CC3)c2c1 | 6% | 19% | -7% | 101% (active) | inactive | inactive | inactive | inactive
10 | COc1cc2nc(N3CCC(C(N)=O)CC3)nc(NCc3ccccc3)c2cc1OC | 23% | 23% | -7% | 100% (active) | inactive | inactive | inactive | inactive
11 | O=C(N[C@H]1CCN(CCc2ccc(O[C@H]3CCNC3)c(Br)c2)C1)c1ccc(Cl)c(Cl)c1 | 0% | 28% | -4% | 100% (active) | inactive | inactive | inactive | inactive
12 | Cc1cc2nc(NC3=NC4(c5ccccn5)N=C(Nc5nc6cc(C)c(C)cc6[nH]5)NC4(c4ccccn4)N3)[nH]c2cc1C (centres undefined) | 62% (active) | 3% | -2% | 87% (active) | inactive | inactive | inactive | inactive
13 | CCCNCc1ccc(-c2ccc(CN(CCOC)C(=O)/C=C/c3ccccc3C)cc2)nc1 | 39% | 13% | 2% | 95% (active) | inactive | inactive | inactive | inactive
14 | CN(C)c1ccc(-c2ccc(C(=O)NC3CCN(Cc4ccccc4F)CC3)s2)cc1 | 19% | 30% | -4% | 88% (active) | inactive | inactive | inactive | inactive
15 | Cc1ccc(F)c(OCC2CCN(c3ccc(C(=O)NC4CC4)cn3)CC2)c1 | 95% (active) | 4% | 2% | 94% (active) | inactive | inactive | inactive | inactive
16 | Oc1ccc2[nH]c(-c3cccc(F)c3)nc2c1CNCc1ccccc1 | 55% (active) | 29% | -2% | 92% (active) | inactive | inactive | inactive | inactive
17 | COCCN(C)c1ccc(C(=O)Nc2ccccc2)cc1NS(=O)(=O)Cc1ccccc1 | 47% | 2% | -5% | 92% (active) | inactive | inactive | inactive | inactive
18 | O=C(Cc1ccccc1)NC(CCN1CCC(O)(c2cccc(C(F)(F)F)c2)CC1)c1ccc(Cl)c(Cl)c1 (centres undefined) | 32% | 25% | 1% | 96% (active) | inactive | inactive | inactive | inactive
19 | COc1ccc(NC(=O)Nc2nc3ccccc3s2)cc1N1CCN(C)CC1 | 22% | 6% | -1% | 95% (active) | inactive | inactive | inactive | inactive
20 | CN(C)c1ccc(C=Cc2nc(=O)c3ccccc3o2)cc1 | 97% (active) | 6% | 0% | 96% (active) | inactive | inactive | inactive | inactive
21 | Cn1nc(-c2ccc(CNC3CCc4ccccc43)cc2)c2cnc(NCCN3CCCC3)nc21 (centres undefined) | 17% | 21% | -2% | 99% (active) | inactive | inactive | inactive | inactive
22 | COc1ccc(NC(=O)c2ccc3cc4ccccc4cc3c2)cc1N1CCN(C)CC1 | 29% | 38% | 1% | 86% (active) | inactive | inactive | inactive | inactive
23 | CN(Cc1ccccc1)C(=O)c1nn(CCCN2CCC(N3CCCC3)CC2)cc1-c1ccc(Cl)c(Cl)c1 | 66% (active) | 43% | 0% | 102% (active) | inactive | inactive | inactive | inactive
